# From PubChem
# TRHR agonist: qHTS for Small Molecule Agonists and Allosteric Enhancers of Human TRH Receptor: Primary Screen for Agonists | Thyrotropin-releasing hormone receptor (Homo sapiens), P34981 | TRHR cells, calcium flux fluo-8, FDSS agonist mode | activation, % at 2 µM | 360,000 compounds, 0.18% hits; further: 0% is about no effect
# Target sequence (P34981 whole entry, looked up): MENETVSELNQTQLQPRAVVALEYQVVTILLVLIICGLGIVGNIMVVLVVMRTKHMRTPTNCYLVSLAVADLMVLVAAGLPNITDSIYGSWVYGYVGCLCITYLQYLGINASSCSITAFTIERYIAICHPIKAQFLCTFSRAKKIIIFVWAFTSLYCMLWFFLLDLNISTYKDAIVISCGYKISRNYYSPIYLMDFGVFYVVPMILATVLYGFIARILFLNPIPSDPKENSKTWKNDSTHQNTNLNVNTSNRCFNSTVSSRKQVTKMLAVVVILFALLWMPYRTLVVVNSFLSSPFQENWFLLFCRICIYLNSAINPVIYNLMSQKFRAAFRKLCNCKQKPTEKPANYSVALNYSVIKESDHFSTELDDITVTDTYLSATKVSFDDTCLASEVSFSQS
#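 Agonist-mode FDSS calcium read (Ex 480/Em 530, 1 s cycles) in 1536-well TRHR cells with fluo-8 dye, after 10-cycle baseline and 23 nL compound addition; TRH at EC20 (10 nM final) added afterwards for the enhancer phase.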
# D1 PAM: Potentiators of Human D1 Dopamine Receptor: qHTS; potentiation, % at 10 µM; D(1A) dopamine receptor (Homo sapiens), P21728; HEK293 TREx D1 cells, calcium flux, dopamine EC20 potentiation; 360,000 compounds, 0.036% hits; in the data active means potentiation above about 30%; further: 0% is about no effect
# D1 ag: Allosteric Agonists of the Human D1 Dopamine Receptor: qHTS | activation, % at 2 µM | D(1A) dopamine receptor (Homo sapiens), P21728 | 360,000 compounds, 1% hits | HEK293 T-REx D1 cells, calcium flux, agonist mode; further: 0% is about no effect
#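 Tetracycline-induced HEK293 TREx D1 cells, force-coupled to calcium signalling, were dye-loaded with a no-wash calcium kit. Compound was pin-added after a 10 s baseline. Fluorescence was read kinetically at 1 cycle/s for 180 s, with calcium rises flagged as agonism.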
# D1 antagonist: Antagonist of Human D 1 Dopamine Receptor: qHTS; activity change, negative = inhibition, % at 10 µM; HEK293 TREx D1 cells, calcium flux, dopamine EC80; stronger effect = lower value; D(1A) dopamine receptor (Homo sapiens), P21728; 360,000 compounds, 3.2% hits; AID 504652, 2011; in the data active means activity change below about -30%; further: on the % scale 0 is the no-effect control and ±100 the full control effect
#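 Tetracycline-induced HEK293 T-REx cells with force-coupled D1 receptor were loaded with a no-wash calcium dye. Compound was added after a 10 s baseline and read kinetically for 180 s; EC80 dopamine was then added and calcium flux followed another 180 s.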
# TRHR enhancer: qHTS for Small Molecule Agonists and Allosteric Enhancers of Human TRH Receptor: Primary Screen for Enhancers; 360,000 compounds, 0.66% hits; Thyrotropin-releasing hormone receptor (Homo sapiens), P34981; TRHR cells, fluo-8 calcium fluorescence, EC20 TRH enhancement; enhancement, % at 2 µM; in the data active means enhancement above about 30%; further: 0% is about no effect
#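 Enhancer read-out: after compound pinning and an initial kinetic agonist-mode read, an EC20 of TRH (10 nM final) was injected and fluo-8 calcium signal (Ex 480/Em 530) followed at 1 s/cycle for 100 cycles in TRHR-expressing cells.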
# * hit, by the source's call; . = no result shown. An excerpt weighted towards active compounds, which were near 4.6% of everything screened. Unless noted, no stated cut-off is given here; in the data, active means activation above about 30%; inactive means the rest.
SMILES,TRHR agonist,D1 PAM,D1 ag,D1 antagonist,TRHR enhancer
CCCCOc1ccc(S(=O)(=O)NC(=O)NCc2ccc(OCCC)cc2)cc1,0,-15,1,-38*,-1
Cc1ccccc1C(=O)N1CCN(c2ccc(NC(=O)c3cccnc3)cc2)CC1,0,-11,1,-19,2
Cc1ccccc1N(C)C(=O)c1noc2c1COc1ccccc1-2,2,1,7,6,-8
CCOc1ccc(-c2cc(NC(=O)Nc3ccccc3Cl)c(C(=O)OC)s2)cc1,0,-1,5,-2,1
CSc1ccc(CN2CCC(CO)(CCOc3ccccc3)CC2)cc1,2,-8,41*,5,0
Oc1ccc(COC2CCCC2)c2cccnc12,0,2,2,-20,6
O=C(Oc1ccc2c(c1)OCO2)C12CC3CC(CC(C3)C1)C2,-1,7,2,9,-10
CCOC(=O)C1(CC2CC2)CCN(Cc2cn[nH]c2-c2ccccc2)CC1,2,-4,3,7,-7
CCN(CC)CCNC(=O)c1ccc2c(c1)NC(=O)c1ccccc1S2,2,-4,1,-30*,-4
Cn1nc(OCC(N)=O)ccc1=O,0,-2,1,-51*,1
COc1ccc(CNC(=O)c2cc3sccc3n2C)cc1,0,-1,0,-52*,5
O=C(Cc1nnc(-c2nc3ccccc3[nH]2)o1)Nc1cc(C(F)(F)F)ccc1Cl,0,-7,3,1,2
COc1cc(/C=C2\SC(=Nc3ccccc3)NC2=O)cc(Cl)c1O,150*,-2,157*,5,20
COc1ccc(CCNC(=O)c2ccc(Cn3c(=O)[nH]c4cc(OC)c(OC)cc4c3=O)cc2)cc1OC,0,0,1,-35*,-5
COc1ccc(OC)c(-c2cc(C(=O)Nc3cnn(Cc4ccc(Cl)cc4Cl)c3)no2)c1,1,-1,6,1,3
c1cncc(-c2nc(NCCCn3ccnc3)c3ccccc3n2)c1,0,1,0,-38*,-6
COc1ccc(C(CNC(=O)c2ccc(-c3cccc(C(F)(F)F)c3)o2)N2CCOCC2)cc1 (stereo unspecified),9,7,34*,30,3
CCc1cccc(NC(=O)Cn2cc(C=O)c3ccccc32)c1,1,-4,14,-30*,-4
CS(=O)(=O)N1CCC(Oc2ccccc2C(=O)N2CCCCC2CO)CC1 (stereo unspecified),0,1,0,2,-11
O=C(NNc1c(Cl)cccc1Cl)c1c(F)cccc1Cl,-1,-7,2,-35*,-8
CCOc1ccc(NS(=O)(=O)c2ccc(C(=O)NCC(c3ccco3)N(C)C)cc2)cc1 (stereo unspecified),7,4,70*,-13,-1
Cc1ccc2occ(CC(=O)Nc3ccc(Cl)c(C(F)(F)F)c3)c2c1,2,-3,16,-31*,-4
COc1ccc(Nc2ncc3c(n2)CCN(Cc2ccc(Br)s2)C3)c(OC)c1,1,0,1,-12,0
COc1ccc(OC)c(C(c2nnnn2CCc2ccccc2)N2CCN(c3ccccc3)CC2)c1 (stereo unspecified),23,-8,3,9,-6
COCC(=O)Nc1nnc(C2CCCCC2)s1,0,0,5,-2,5
SMILES,TRHR agonist,D1 PAM,D1 ag,D1 antagonist,TRHR enhancer
O=C1CCc2cc(S(=O)(=O)Nc3ccccc3F)ccc2N1,0,4,2,-42*,-5
COc1cc(OC)cc(C(=O)NCC(=O)OCc2ccc(Cl)c(Cl)c2)c1,1,2,9,-10,-6
Cc1ccc2nc3c(cc(C(=O)NCc4ccco4)c(=N)n3C3CCCC3)c(=O)n2c1,8,.,39*,9,-1
CC(C)CCn1c(SCc2ccc(F)cc2Cl)nc2ccsc2c1=O,0,-2,3,17,-5
COc1ccc(S(=O)(=O)N(CC(=O)NCCSc2ccccc2)c2ccc(Cl)cc2)cc1,-1,2,36*,-8,6
O=C(Oc1ccc(O)cc1)C12CC3CC(CC(C3)C1)C2,9,21,41*,-8,-3
O=C(CCc1c[nH]c2ccccc12)N=Nc1c(O)[nH]c2ccccc12,0,-12,0,-44*,1
Cc1cc(C)nc(/N=C(\N)Nc2ccc([N+](=O)[O-])cc2)n1,6,-5,21,4,4
O=C(CN1C(=O)NC2(CCCCCCC2)C1=O)Nc1ccc(Br)cc1,0,2,0,-40*,0
CCOC(=O)c1cnc2ccc(Cl)cc2c1Nc1ccc(S(=O)(=O)Nc2ncccn2)cc1,0,-5,0,7,6
N#Cc1c(-c2ccccc2Cl)cc(C2CC2)nc1N,13,7,99*,21,24
CC1(c2ccc(OC(F)F)cc2)NC(=O)N(CC(=O)Nc2ccc(OC(F)F)cc2)C1=O (stereo unspecified),7,-4,50*,-43*,-9
CCOc1ccc(OCC)c(NC(=O)CCc2c(C)nc3c(c2C)c(=O)n(C)c(=O)n3C)c1,0,0,0,-2,-4
Cc1nnc(-c2ccccc2)nc1N1CCOCC1,4,0,6,65,-7
CCOc1ccc(/C=N/NC(=O)Cc2csc(Nc3cccc(C(F)(F)F)c3)n2)c(OCC)c1,1,-5,0,-32*,2
CCOc1ccc(S(=O)(=O)Nc2ccc(C(=O)NCC3(N4CCCCC4)CCCCC3)cc2)cc1,-1,2,54*,9,-1
O=C(Oc1ccc(Cl)cc1)c1ccc(COC(=O)c2cnccn2)cc1,0,7,7,-31*,-3
COc1cc2c(cc1Cl)/C(=C\CCN(C)C)c1ccccc1S2,0,-5,14,-41*,-1
COc1cccc(-n2nc(C(=O)O)c3ccccc3c2=O)c1,1,-2,2,27,-3
CCOCCCNC(=O)c1cn(CC)c2ccc(S(=O)(=O)N3CCC(C)CC3)cc2c1=O,0,1,2,-34*,7
COC(=O)N1CCN(c2ccc(Cl)c(Cl)c2)CC1,0,5,13,-6,-2
Cn1nc(-c2ccccc2)cc1NS(=O)(=O)c1ccccc1,-1,-2,2,-36*,4
COc1ccc(-n2c(SCC(=O)NCc3ccc(Cl)cc3)nc3ccsc3c2=O)cc1,1,-2,14,3,-9
